# Most compounds without a hit are left out; they make up all but 3.5% or so of the library.
# FBW7 act = activators of human E3 ligase FBW7; Q969H0; AlphaScreen FBW7–phospho-cyclin E peptide binding, activator screen; normalized activity (activation), % at 26.1 µM; hit rate 0.13% among 650,000; in the data active = normalized activity above about 1.9%;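 also: purified mutant Fbw7 with reduced substrate affinity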
# TEAD-YAP block = TEAD-YAP interaction inhibition; inhibition, % at 9.12 µM; AID 1259422; hit rate 1.4% among 640,000; HEK-TIYL cells, TEAD-Gal4/YAP UAS-luciferase luminescence; in the data active = inhibition above about 32%;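 also: 0% = median of test compound wells and 100% = reference inhibitor wells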
# MITF inh = blocks human microphthalmia-associated transcription factor | hit rate 0.91% among 650,000 | inhibition, % at 2.6 µM | O75030 | AlphaScreen MITF homodimerization, bead proximity signal | AID 1259374; in the data active = inhibition above about 50%;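 also: 0% = vehicle wells with protein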
# GPR151 ag = human GPR151 activation; Q8TDV0; PathHunter beta-arrestin GPR151 cells, luminescence; activation, % at 11.2 µM; hit rate 1% among 650,000; AID 1508602; in the data active = activation above about 4.9%;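 also: 0% = median of compound wells and 100% = cells with positive control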
# Target sequence (Q8TDV0 whole entry, looked up): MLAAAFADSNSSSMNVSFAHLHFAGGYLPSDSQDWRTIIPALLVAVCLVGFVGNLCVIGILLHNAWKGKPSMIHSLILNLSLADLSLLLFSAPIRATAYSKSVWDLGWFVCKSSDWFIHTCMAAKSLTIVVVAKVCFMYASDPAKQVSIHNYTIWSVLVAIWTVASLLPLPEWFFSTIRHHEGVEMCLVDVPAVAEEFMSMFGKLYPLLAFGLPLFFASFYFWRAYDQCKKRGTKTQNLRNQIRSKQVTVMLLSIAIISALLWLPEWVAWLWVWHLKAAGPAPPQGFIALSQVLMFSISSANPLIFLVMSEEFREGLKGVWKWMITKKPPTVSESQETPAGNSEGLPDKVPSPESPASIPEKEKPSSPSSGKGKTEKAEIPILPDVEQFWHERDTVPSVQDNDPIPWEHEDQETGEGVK
# GPR151 confirm = human GPR151 activation, confirmation screen. activation, % at 11.2 µM. 6,700 tested, under 10 active. GPR151 PathHunter beta-arrestin cells, luminescence, 90 min; % of EA-reagent control over plate median. shares compounds with GPR151 ag;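 active = mean percent activation across replicates above the confirmation screen cutoff of 4.91%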
# GPR119 counter = counter-screen for GPR151 activators: effect on human GPR119; shares compounds with GPR151 ag; GPR119 PathHunter beta-arrestin cells, luminescence, 90 min; 0 = compound-well median, 100 = enzyme-acceptor control; activation, % at 11.2 µM; hit rate 0.3% among 6,700; AID 1508611;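 active = mean percent activation in the counterscreen above 29.09%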;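 also: counterscreen on off-target GPR119 to flag nonselective hits from the GPR151 activator screen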
# The depositor's hits bear a star; x = no result given; ! = not active in a repeat.
SMILES,FBW7 act,TEAD-YAP block,MITF inh,GPR151 ag,GPR151 confirm,GPR119 counter
COc1ccc(S(=O)(=O)N2CCN(c3cccc(Cl)c3Cl)CC2)cc1OC,0,-3,0,8.3*,1,-9
Cc1c(C(=O)NCc2nnc(SCC(=O)N3N=C(c4ccc(Br)cc4)CC3c3ccc(F)cc3)n2C)cccc1[N+](=O)[O-] (stereo not given),0,2,7,-1,x,x
O=c1cnnc(N/N=C\c2ccc(C(F)(F)F)cc2)[nH]1,0,-16,16,0,x,x
COc1ccc(NC(=O)COc2ccc(Cl)cc2)cc1NC(=O)c1ccco1,0,6,-2,6.0*,0,-3
C#CCSc1nsc(NC(=O)Nc2cccc(F)c2)n1,0,36*,1,7.1*,1,-1
COc1ccc(Cl)cc1NC(=O)CN1CCN(C)CC1,0,5,12,0,x,x
COc1ccc(CCNc2ncnc3nc(-c4cccc(N)c4)[nH]c23)cc1,0,6,7,5.2*,1,3
C/C(=N\Nc1ccccc1Cl)c1ccccn1,0,-46,-1,-2,x,x
CC(C)N(C(=O)Cc1csc(NC(=O)Nc2ccc(Cl)cc2)n1)C(C)C,0,5,-7,11*,0,-10
CC(C)N(CCNc1nc(Nc2cccc(N(C)C)c2)nc2c1ncn2-c1ccsc1)C(C)C,0,2,9,5.7*,-1,-13
CC1=CC(C)(C)Nc2ccc(OC(=O)NC3CCCCC3)cc21,0,-22,0,0,x,x
CC(C)NCCOCCOc1cccc(Cl)c1,0,6,42,8.4*,-1,-13
COC(=O)c1ccccc1NC(=O)CN1C(=O)c2ccc([N+](=O)[O-])cc2C1=O,0,2,8,-1,x,x
O=c1cc(-c2ccccc2)nc2nn[nH]n12,0,12,3,-6,x,x
COc1cc(C(=O)Nn2c(C3CCCCC3)nc3ccccc3c2=O)cc(OC)c1OC,0,1,-3,0,x,x
Cc1nccn1-c1ccc(C(F)(F)F)cn1,0,4,7,2,x,x
CC(=O)NS(=O)(=O)c1ccc(NC(=O)COc2ccc(Br)cc2)cc1,0,6,7,5.8*,-1,-12
CCN1CCN(C(C)C(=O)Nc2ncc(C)s2)CC1 (stereo not given),0,4,16,7.0*,1,12
c1csc(-c2nc3cnccn3c2NCc2ccc3c(c2)OCO3)c1,0,-18,-3,-1,x,x
Cc1ccccc1-n1nc2c(c1NC(=O)COc1ccc(Cl)cc1)CSC2,0,0,-2,1,x,x
CC(=O)Oc1cccc(C(=O)Nc2nc(C(C)(C)C)cs2)c1,0,-9,21,7.3*,0,-5
Cc1nnc(NC(=O)c2cc3ccccc3oc2=O)s1,0,-1,-1,0,x,x
COc1ccc(/C=C2\C(=O)NC(=O)N(c3ccccc3OC)C2=O)cc1,0,-3,-4,4.9*,0,10
COc1ccc(CCn2c(=O)c(C#N)cc3c(=O)n4cccc(C)c4nc32)cc1OC,0,-13,-5,7.4*,1,16
Cc1nc2sccn2c1C(=O)Nc1cccc(Oc2ccccc2)c1,0,-4,10,-1,x,x
SMILES,FBW7 act,TEAD-YAP block,MITF inh,GPR151 ag,GPR151 confirm,GPR119 counter
O=c1c2sc3ccc([N+](=O)[O-])cc3c2[nH]c(=S)n1Cc1ccccn1,0,2,6,8.8*,-1,-8
CCCCCCn1c(N2CC(C)CC(C)C2)nc2c1c(=O)[nH]c(=O)n2C (stereo not given),0,-5,11,5.8*,0,7
CC(=O)N(C)c1ccc(NC(=O)COc2cc(C)cc(C)c2)cc1,0,-2,-4,4.9*,-1,-10
O=c1oc2c(CN3CCOCC3)c(O)ccc2cc1-c1ccc(F)cc1,1,-4,7,14*,0,-3
O=C1CCCC2=C1C(c1ccc(F)cc1)Nc1ccc(C(=O)c3ccccc3)cc1N2 (stereo not given),0,22,12,-2,x,x
CCOC(=O)c1ccc(N=CC2=C(O)CC(c3ccccc3)CC2=O)cc1 (stereo not given),0,3,-3,0,x,x
Cc1ccc2nc(/C(C#N)=C/c3cn(Cc4ccc(Cl)cc4Cl)c4ccccc34)[nH]c2c1,1,-4,0,1,x,x

# From PubChem
